JMJD2A Tudor – JMJD2A Tudor domain (human) inhibition. O75164. AlphaScreen JMJD2A-Tudor / H3K4me3 peptide binding. Potency, µM (top dose mostly 114 µM), for the others: at the top dose activity change, negative = inhibition, actives largely listed as inhibitors. 4.4% of 390,000 active. AID 504339; note: % is set by controls: 0 for no effect and ±100 for the full control effect; nearly all actives have a fitted effect of over 50% in size
BAZ2B inh – inhibitors of human BAZ2B bromodomain. Q9UIF8. AlphaScreen BAZ2B-H3K14Ac peptide displacement. Potency, µM (titrated, usually from 114 µM), inactives show at the highest dose activity change, negative = inhibition, actives largely listed as inhibitors. 4.4% of 360,000 active; note: % is set by controls: 0 for no effect and ±100 for the full control effect; nearly all actives have a fitted effect of over 60% in size
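AlphaScreen luminescence quantifies BAZ2B engagement of H3K14Ac peptide; the protein and biotinylated peptide are both at 50 nM final, buffer PBS pH 7.4 with 0.01% Tween-20, all steps at room temperature.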
HP1b binding inh – HP1-beta chromodomain-methylated histone interaction inhibition | P83916 | AlphaScreen HP1-beta / biotin-H3K9me3 peptide binding | Potency, µM (titrated, usually from 114 µM), for the others: top-dose activity change, negative = inhibition, usual class: inhibitors | 0.56% of 390,000 active | AID 540317; note: nearly all actives have a fitted effect of over 70% in size
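Compound inhibition of the preformed complex between 50 nM HP1-beta and 50 nM biotinylated H3K9me3 peptide was read by AlphaScreen. Buffer was PBS pH 7.4 with 0.01% Tween-20. Incubations ran 30 min at room temperature, with 10 ug/mL donor/acceptor beads.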
G9a inh – blocks human histone lysine methyltransferase G9a; Q96KQ7; G9a H3K9 monomethylation, AlphaScreen, 2 h; Potency, µM (titrated, usually from 102 µM), for inactives: at the top dose activity, negative = inhibition, most hits filed as inhibitors; 8.8% of 350,000 active; note: % is set by controls: 0 for no effect and ±100 for the full control effect; nearly all actives have a fitted effect of over 75% in size
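Signal arises when biotinylated H3K9 peptide, once monomethylated, bridges streptavidin donor and antibody-captured acceptor beads. Enzyme at 20 nM was preincubated 15 min with test compounds; peptide 500 nM and SAM 20 uM then reacted for 2 h.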
Sfp inh – Sfp phosphopantetheinyl transferase inhibition; Q9F4F7; Biochemical Sfp PPTase activity, qHTS; Potency, µM, without a hit: largest response in the series, negative = inhibition, actives largely listed as inhibitors; 3.5% of 310,000 active;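 note: the enzyme is Sfp with the accession as filed and its product quenches rhodamine fluorescence; 0% = enzyme reaction without inhibitor and -100% = no enzyme wells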
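Reaction rates are the 30-min fluorescence difference (ex 525, em 598 nm) in wells containing 15 nM Sfp, 5 uM rhodamine-CoA and 12.5 uM BHQ-2-YbbR at pH 7.6 with 10 mM MgCl2.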
12-LOX inh – inhibitors of human 12S-lipoxygenase ALOX12; purified 12hLO, xylenol orange hydroperoxide absorbance; Potency, µM (highest dose often 108 µM), for inactives: at the highest dose activity change, negative = inhibition, actives largely listed as inhibitors; 1.1% of 580,000 active; P18054; note: % is set by controls: 0 for no effect and ±100 for the full control effect
Target sequence (P18054 whole entry, looked up): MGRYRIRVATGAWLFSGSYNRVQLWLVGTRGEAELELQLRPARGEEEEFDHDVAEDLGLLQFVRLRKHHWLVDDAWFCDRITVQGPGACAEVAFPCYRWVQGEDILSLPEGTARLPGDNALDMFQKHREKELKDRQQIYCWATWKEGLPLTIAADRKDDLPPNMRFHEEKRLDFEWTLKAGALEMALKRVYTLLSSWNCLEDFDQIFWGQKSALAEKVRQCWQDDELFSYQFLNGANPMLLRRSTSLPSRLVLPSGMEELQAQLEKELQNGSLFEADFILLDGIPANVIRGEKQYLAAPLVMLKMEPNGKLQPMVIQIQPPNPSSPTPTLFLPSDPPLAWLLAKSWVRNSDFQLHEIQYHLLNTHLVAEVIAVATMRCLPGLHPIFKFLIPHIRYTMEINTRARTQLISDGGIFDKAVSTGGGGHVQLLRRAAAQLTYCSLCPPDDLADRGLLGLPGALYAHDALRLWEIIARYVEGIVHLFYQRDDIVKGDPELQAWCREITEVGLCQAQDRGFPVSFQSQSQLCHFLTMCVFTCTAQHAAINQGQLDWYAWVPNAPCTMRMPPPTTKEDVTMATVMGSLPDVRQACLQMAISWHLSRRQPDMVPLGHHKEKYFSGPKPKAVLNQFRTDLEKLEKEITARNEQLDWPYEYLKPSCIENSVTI
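Hydroperoxide product was detected by ferrous iron/xylenol orange as the 573 to 405 nm absorbance ratio. Arachidonic acid at 40 uM (final) was turned over for 30 min at room temperature by 150 nM human 12hLO, pH 7.0 Hepes buffer, after 15 min compound preincubation.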
* hit, by the source's call; u = inconclusive; x = no result shown; ! = not active in a repeat; [ ] = remark or other dose. In the library only some 8.7% were active in any assay of this set; here they are far more common. Calls come from the whole dose curve; as a rule, active = well fitted curve in the direction sought with a large enough effect; inconclusive = small, poorly fitted or top-dose-only effect, or another doubt; inactive = no such curve, though single readings can be large; an effect the other way counts as inactive or inconclusive. Potency is the fitted concentration of half-maximal effect.

SMILES	JMJD2A Tudor	BAZ2B inh	HP1b binding inh	G9a inh	Sfp inh	12-LOX inh
Cc1noc(C)c1C(=O)N1CCCCC1c1nc(CCOCC2CCCC2)no1 (centres undefined)	x	x	x	x	x	22%
Oc1ccc(Cn2ccnc2)c2cccnc12	2µM*	0.71µM*	20%	u	19%	-29%
COc1ccc(C2/C=C\CN(CC(C)C)C(C)C(=O)N2Cc2ccc(F)cc2)cc1 (centres undefined)	-8%	x	44%	x	-3%	x
CCOC(=O)Nc1ccc(NS(=O)(=O)c2ccc(C)cc2Cl)cc1	x	x	x	x	x	32µM*
Cc1occc(=O)c1OC(=O)Nc1ccc(Cl)c(Cl)c1	25µM*	-1%	5%	u	-15%	u
COc1cccc(CN2CCCC3(CCN(C(=O)c4ccc(OC)nc4OC)C3)C2)c1 (centres undefined)	x	x	x	x	x	-14%
O=[N+]([O-])c1cc(Cl)c2cccnc2c1O	20µM*	18µM*	u	35µM*	5%	u
O=c1c2cc(Br)ccc2[nH]c(=S)n1Cc1cccnc1	-12%	0%	45%	9%	-23%	-9%
O=C1c2ccccc2C2=Nc3ccccc3SC(c3cccc(F)c3)C12 (centres undefined)	22µM*	28µM*	28µM*	u	10%	-20%
COc1cc2c(cc1OC)-c1cc(=Nc3c(C)cc(C)cc3C)n(C)c(=O)n1CC2	u	x	-25%[57 µM]	21µM*	71µM*!	x
c1ccc(-c2cc3ccccc3[nH]2)cc1	-9%	-5%	26%	x	2%	-6%
CC(=N\NC(=O)c1ccc([N+](=O)[O-])cc1)/C(=N/O)C(=O)Nc1ccccc1	-11%	50µM*	33%	x	0%	10%
N#CC1(c2ccccc2)CCC(NCCc2ccccc2)CC1 (centres undefined)	50µM*	56µM*	16%	25µM*	-25%	-59%
Cc1ccc(-c2nnc(SCC(=O)N3CCc4ccccc43)o2)cc1	-12%	3%	10%	-3%[59 µM]	x	5%
Cc1ccc(C)c(OCC(O)Cn2cnc3sccc3c2=O)c1C (centres undefined)	x	x	x	x	x	6%
CN(C)c1ccc(CNC(=O)c2cc(S(=O)(=O)N3CCCC3)cn2C)cc1	u	u	-12%	x	-5%	24%
Cc1cc(C(=O)N2CC(Oc3cccc(-c4nc(-c5ccccc5)no4)c3)C2)n[nH]1	x	x	x	x	x	37%
Cc1ccsc1C(=O)N1CCC2(CC1)NC(=O)N(c1cccc(F)c1)N2	x	x	x	x	x	2.8µM*
O=C(OCc1nnnn1-c1ccccc1)C1(c2ccccc2)CC1	x	x	x	x	x	34%
COc1ccc(NC2c3ccccc3C(=O)N2Cc2ccccc2Cl)cc1OC (centres undefined)	-18%[11.4 µM]	u	u	50µM*	-7%	u
CCc1nc(Nc2ccccc2O)c2oc3ccccc3c2n1	u	79µM*	18%	u	-18%	0%
O=C(c1cc(F)ccc1Cl)N1CCC(Cc2nc(-c3ccccc3)no2)CC1	x	x	x	x	x	15%
CCOC(=O)C1CCCN(C(=O)/C(=C/c2ccco2)NC(=O)c2ccccc2)C1 (centres undefined)	-25%	-18%	4%	40µM*	u	-15%
COc1cccc(NC(=O)C2Cc3ccccc3CN2C(=O)c2ccco2)c1 (centres undefined)	-27%	-14%	-14%	35µM*	-15%	1%
CN(C)CCNc1nc2sc3c(c2c(=O)n1CCc1ccccc1)CCCCC3	50µM*	45µM*	-24%	40µM*	-18%	u
CCCNC(=O)C(NC(=O)c1cccc(OC)c1)C1CCN(C(=O)COC)CC1 (centres undefined)	x	x	x	x	x	4%
COn1c(=S)[nH]c2ccccc2c1=O	89µM*	-9%	12%	u	-9%	u
CCC(=O)Nc1cccc(NC(=S)NC(=O)c2ccc(C)cc2)c1	-10%	u	15%	x	u	-20%
CCCCCCCCN1C(=O)[C@H](CC(=O)NCc2ccc(C)o2)C[C@@]2(C(=O)OC)CCCCC=C12	x	x	x	x	x	35µM*
Cc1ccc(C)c(NC(=O)Cn2c(=O)n(-c3ccccc3)c(=O)c3c2cc(C)n3C)c1	x	x	x	x	x	42%

Screening data: PubChem BioAssay, National Center for Advancing Translational Sciences (NCATS)
